The sample as a whole holds a higher share of hits than the screen did.
IL1B secr inh = qHTS for Inhibitors of Inflammasome Signaling: IL-1-beta AlphaLISA Primary Screen; THP-1 LPS/ATP IL-1B secretion, AlphaLISA, 16 h; stronger effect = lower value; activity change, % at 57.5 µM; 360,000 compounds, 4.7% hits; in the data active = activity change below about -50%; inconclusive = mostly about -30% to -49%
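THP-1 cells pretreated 1 hr with compounds (up to 57.5 uM final), then stimulated with LPS (250 ng/mL final) plus ATP (1.25 mM final); secreted IL-1B measured by AlphaLISA after 16 hr, decreased signal indicating inhibition.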
TDP1 cell CPT = qHTS for Inhibitors of human tyrosyl-DNA phosphodiesterase 1 (TDP1): qHTS in cells in presence of CPT; chicken DT40 Tdp1-/-;hTDP1 cells + 20 nM CPT, ATP luminescence, 48 h; Potency, µM (highest dose often 46.2 µM), for the others: at the top dose activity change, negative = growth inhibition, hits mostly inhibitors; 420,000 compounds, 12% hits; AID 686979, 2013; note: potency is the fitted concentration of half-maximal effect; nearly all actives have a fitted effect of over 55% in size
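Chicken DT40 Tdp1-/- cells stably complemented with human TDP1 were seeded at 400 cells/well in medium containing 20 nM camptothecin, exposed to pin-transferred compounds, and grown at 37 °C for at least 48 hr. Viability was read as ATP luminescence.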
TDP1 cell noCPT = qHTS for Inhibitors of human tyrosyl-DNA phosphodiesterase 1 (TDP1): qHTS in cells in absence of CPT | 420,000 compounds, 15% hits | DT40 Tdp1-/- hTDP1 cells, no CPT, ATP luminescence, 48 h | AID 686978, 2013 | Potency, µM (series often up to 46.2 µM), for inactives: at the top dose activity change, negative = growth inhibition, actives largely listed as inhibitors; note: potency is the fitted concentration of half-maximal effect; nearly all actives have a fitted effect of over 55% in size
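Stably hTDP1-transfected Tdp1-null chicken DT40 cells were treated with library compounds minus camptothecin and grown for at least 48 hr at 37 °C, after which cellular ATP was quantified by luminescence.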
ALOX12 inh = Primary qHTS assay for inhibitors of human arachidonate 12S-lipoxygenase (ALOX12): Round 2 | Polyunsaturated fatty acid lipoxygenase ALOX12 (Homo sapiens), P18054 | purified 12hLO, xylenol orange hydroperoxide absorbance | Potency, µM (titrated, usually from 108 µM), for the others: top-dose activity change, negative = inhibition, actives largely listed as inhibitors | 580,000 compounds, 1.1% hits | AID 1671190, 2021; note: potency is the fitted concentration of half-maximal effect
Target sequence (P18054 whole entry, looked up): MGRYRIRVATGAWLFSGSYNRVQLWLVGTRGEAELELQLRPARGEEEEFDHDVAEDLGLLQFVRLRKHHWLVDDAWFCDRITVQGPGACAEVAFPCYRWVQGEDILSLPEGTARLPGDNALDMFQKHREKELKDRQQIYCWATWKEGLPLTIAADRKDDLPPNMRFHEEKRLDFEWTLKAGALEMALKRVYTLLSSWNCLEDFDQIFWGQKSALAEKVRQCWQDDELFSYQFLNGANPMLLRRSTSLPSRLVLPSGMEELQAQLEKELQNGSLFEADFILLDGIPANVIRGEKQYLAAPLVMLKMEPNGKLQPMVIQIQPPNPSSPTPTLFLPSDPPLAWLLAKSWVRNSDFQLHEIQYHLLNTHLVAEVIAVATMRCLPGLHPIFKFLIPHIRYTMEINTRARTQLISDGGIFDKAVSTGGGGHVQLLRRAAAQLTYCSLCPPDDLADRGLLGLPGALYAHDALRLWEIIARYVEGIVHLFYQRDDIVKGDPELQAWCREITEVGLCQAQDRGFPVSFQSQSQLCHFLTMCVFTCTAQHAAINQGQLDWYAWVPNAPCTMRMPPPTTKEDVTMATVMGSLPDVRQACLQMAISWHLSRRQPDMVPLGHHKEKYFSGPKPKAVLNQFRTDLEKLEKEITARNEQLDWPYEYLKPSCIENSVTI
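Purified human 12hLO (150 nM final) in 25 mM Hepes, 0.01% Triton X-100, pH 7.0 was preincubated 15 min at room temperature with compound. Then 40 uM arachidonic acid was added, 30 min. Hydroperoxide was read by Fe-XO absorbance ratio 573/405 nm.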
HT1080NT lethal = qHTS for induction of synthetic lethality in tumor cells producing 2HG: qHTS for the HT-1080-NT fibrosarcoma cell line. HT-1080-NT fibrosarcoma viability, CellTiter-Glo ATP luminescence, 48 h. Potency, µM (titrated, usually from 46.1 µM), inactives show at the top dose activity, negative = less viability, hits mostly cytotoxic. 360,000 compounds, 1.6% hits. AID 686970, 2013;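 note: NT is the 2HG producing partner of a matched IDH1 knockdown line; potency is the fitted concentration of half-maximal effect; 0% = DMSO-treated cells and -100% = media-only wells without cells; nearly all actives have a fitted effect of over 55% in size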
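Toxicity toward the 2HG-producing NT line was scored as %Activity, normalised to DMSO and no-cell wells, from CellTiter-Glo luminescence after 48 hours' treatment.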
HT1080 IDH1KD tx = qHTS for induction of synthetic lethality in tumor cells producing 2HG: qHTS for the HT-1080-IDH1KD cell line; Potency, µM (top dose mostly 46.1 µM), for inactives: at the top dose activity, negative = toxicity, most hits filed as cytotoxic; HT-1080 IDH1 knockdown viability, ATP luminescence, 48 h; AID 686971, 2013; 360,000 compounds, 2% hits;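 note: potency is the fitted concentration of half-maximal effect; 0% = DMSO wells and -100% = cell-free medium wells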
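Assay cells: HT-1080 with IDH1 knockdown, 750 per well, RPMI/5% FBS. Exposure: 48 h at 37 °C following 2 h pre-incubation. Read: CellTiter-Glo luminescence; fitted concentration-response, curve class assigned.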
Active calls of the source: *; u = inconclusive; x = not tested or not shown; [ ] = dose if it differs, or a comment. Unless noted, calls come from the whole dose curve; as a rule, active = well fitted curve in the direction sought with a large enough effect; inconclusive = small, poorly fitted or top-dose-only effect, or another doubt; inactive = no such curve, though single readings can be large; an effect the other way counts as inactive or inconclusive. Unless noted, % is set by controls: 0 for no effect and ±100 for the full control effect.

SMILES | IL1B secr inh | TDP1 cell CPT | TDP1 cell noCPT | ALOX12 inh | HT1080NT lethal | HT1080 IDH1KD tx
COc1cccc(OCC(O)CN(CCO)Cc2ccccc2)c1 (stereo not drawn) | 22 | -20% | -21% | -11% | -6% | 0%
Cc1ccc(S(=O)(=O)NCc2nc3cccnc3n2Cc2ccccc2Cl)c(C)c1 | x | u | u | -12% | x | x
CC1=C(C(=O)OC(C)C)C(c2ccccc2)NC(=O)N1 (stereo not drawn) | x | x | x | 44% | x | x
CCOC(=O)c1ccc(N2C(=O)c3[nH]nc(-c4ccc(OCC)cc4)c3C2c2cccs2)cc1 (stereo not drawn) | x | 7.3µM* | 3.7µM* | -9% | x | x
COc1ccccc1N1CCN(c2nc3ccccc3nc2C(C#N)C(=O)OC(C)C)CC1 (stereo not drawn) | -5 | u | 21µM* | u | -3% | -2%
CC(C)CN(Cc1ccc(F)cc1)Cc1cc(=O)n2c3c(sc2n1)CCCC3 | x | x | x | -22% | x | x
O=C(C1CCCCC1)N(Cc1cccnc1)c1nc2c(F)cc(F)cc2s1 | x | 21µM* | 15µM* | -43% | x | x
Cc1cnc(CNc2ncncc2-c2c(C)noc2C)cn1 | x | 3.7µM* | 2.6µM* | -18% | x | x
CCOC(=O)[C@]12CCCC=C1N(CCC1=CCCCC1)C(=O)[C@H](CC(=O)NCCc1ccccc1OC)C2 | -24 | 13µM* | 13µM* | 13% | -18% | u
O=C(COc1ccccc1)N1CCC2(CC1)CC(N(Cc1ccccc1)C1CC1)CCO2 (stereo not drawn) | x | x | x | -7% | x | x
O=C(Cc1ccc(F)cc1)N1CCC(c2nn(Cc3ccccc3)c(=O)[nH]2)CC1 | x | x | x | 41% | x | x
C=CCOc1ccc(C(=O)/C=C2/C(=O)Nc3ccccc32)cc1 | -92* | 16µM* | 13µM* | -27% | u | u
CCc1ccccc1NC(=O)CCCn1c(=O)c2cccn2c2ccccc21 | x | u | 16µM* | 2% | x | x
Cc1sc(-c2nc(-c3cccc(F)c3)no2)cc1S(=O)(=O)N1CCC(C)CC1 | x | x | x | 2% | x | x
CCOC(=O)C1=C[C@@H](CC)N(S(=O)(=O)c2ccc(C)cc2)[C@H]1c1cccc(Cl)c1 | 2 | u | 21µM* | 5% | -8% | u
Cc1ccc2nc(/C(C#N)=C\c3ccc(N4CCOCC4)o3)[nH]c2c1 | -12 | 13µM* | 21µM* | u | -2% | 0%
COCCN1CN(S(=O)(=O)c2ccccc2)c2nc3ccccc3nc21 | -6 | -16% | -27% | u | -11% | -9%
COc1ccc(/C=C/C(=O)OCC(=O)c2cccs2)cc1 | x | x | x | 17% | x | x
Cc1ccc2nc(NC(=O)c3nc(SCc4ccccc4C)ncc3Cl)sc2c1 | x | -29% | 16µM* | -5% | x | x
CC1(Cc2ccc(Cl)cc2)C(=O)Nc2ccc(-c3ccc(F)c(Cl)c3)cc21 (stereo not drawn) | -19 | u | u | -24% | u | u

Bioassay records (PubChem)
